In ChEMBL document CHEMBL3988442, “University of Dundee, Small-Polar-MMV Screening Library” (2021):
Entries with a potency or affinity are not part of this list.

Molecular target: Protein translocase subunit SecA (Escherichia coli (strain K12)) (UniProt P10408)
Experiment: Assay to Identify E. coli SecA ATPase Inhibitors
Type: functional
Parameters: scale not given: direction of the effect not stated beside the values
Conditions: 30 µM

Sequence of Protein translocase subunit SecA (Escherichia coli (strain K12)) (P10408 whole entry): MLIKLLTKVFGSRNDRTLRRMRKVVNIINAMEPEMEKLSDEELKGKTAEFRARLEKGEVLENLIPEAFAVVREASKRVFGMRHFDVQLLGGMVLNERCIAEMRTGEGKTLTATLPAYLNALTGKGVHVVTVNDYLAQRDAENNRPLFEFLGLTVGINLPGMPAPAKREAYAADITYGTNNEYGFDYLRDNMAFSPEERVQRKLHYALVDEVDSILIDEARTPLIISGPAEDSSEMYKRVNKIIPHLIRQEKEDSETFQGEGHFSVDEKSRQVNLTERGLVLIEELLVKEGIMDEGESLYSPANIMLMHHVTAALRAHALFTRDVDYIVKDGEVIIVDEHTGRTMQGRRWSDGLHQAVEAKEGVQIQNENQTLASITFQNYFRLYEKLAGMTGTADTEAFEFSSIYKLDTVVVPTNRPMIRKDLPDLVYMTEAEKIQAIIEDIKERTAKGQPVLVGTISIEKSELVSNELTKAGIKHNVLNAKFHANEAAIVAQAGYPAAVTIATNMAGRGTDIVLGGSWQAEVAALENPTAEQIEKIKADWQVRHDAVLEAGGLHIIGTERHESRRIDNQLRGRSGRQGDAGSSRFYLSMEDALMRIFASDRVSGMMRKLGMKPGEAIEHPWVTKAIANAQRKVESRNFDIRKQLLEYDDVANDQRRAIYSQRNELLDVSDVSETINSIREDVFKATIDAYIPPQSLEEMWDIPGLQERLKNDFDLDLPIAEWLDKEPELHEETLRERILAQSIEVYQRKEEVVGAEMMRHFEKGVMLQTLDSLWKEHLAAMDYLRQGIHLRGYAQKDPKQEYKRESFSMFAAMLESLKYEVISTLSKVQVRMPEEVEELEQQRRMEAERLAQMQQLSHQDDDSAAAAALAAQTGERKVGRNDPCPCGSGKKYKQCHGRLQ

| SMILES | Percent Effect [%] |
| --- | --- |
| Cn1c(NCC(O)c2ccc(F)cc2F)c(C#N)c(=O)n(C)c1=O (centres undefined) | -4.86 |
| CC(CNC(=O)N1CCSCC1)Cc1cccs1 (centres undefined) | -4.11 |
| NC(=O)COc1cccc(C(=O)N2CCCC(n3ccnc3)C2)c1 (centres undefined) | -0.383 |
| CCC(O)CNC(=O)c1coc(COc2ccc3sc(C)nc3c2)n1 (centres undefined) | -6.39 |
| CCNC(=O)N1CCC2(C1)c1ccccc1S(=O)(=O)N2CCC(C)C (centres undefined) | -3.49 |
| Cc1ccc(C(CNCc2cnn(C(C)C)c2)N2CCOCC2)s1 (centres undefined) | -3.15 |
| COc1cccc(C(=O)Nc2cc(CC(C)C)nn2C)c1 | -4.81 |
| Cc1cc(F)ccc1CN1CCCC2(C1)OCCO2 | -1.89 |
| CCN(Cc1ccco1)C(=O)Nc1cc(C(F)(F)F)c[nH]c1=O | -7.27 |
| O=C(c1ccccc1OCC1CC1)N1CCCC(n2ccnc2)C1 (centres undefined) | 1.84 |
| Cn1nc(CNC(=O)NCc2ccc(Cl)cc2)c2c1CCOC2 | -4.99 |
| O=C(NCC(Cc1cccc(F)c1)N1CCCC1=O)c1ccccc1 (centres undefined) | -6.41 |
| CSCC(C)(O)CNC(=O)c1ccc(Br)cc1F (centres undefined) | -7.07 |
| CCN1CCC(c2nc3ccc(NC(C)C)cn3n2)CC1 | -3.94 |
| COc1ccc(Oc2cncc(C3CCCN3C(C)=O)n2)cc1 (centres undefined) | -0.946 |
| CCn1nc(C)c(CNC(=O)c2cn(CCC3CCCCN3)nn2)c1C (centres undefined) | -5.31 |
| N#Cc1ccc(N2CCN(C(=O)c3cc(C4CC4)[nH]n3)CC2)c(F)c1 | -6.31 |
| CNS(=O)(=O)c1ccc(C(=O)N2CCCC2c2ccccc2)o1 (centres undefined) | -6.62 |
| CC(=O)c1c(F)cccc1N1CCC(CS(N)(=O)=O)CC1 | -2 |
| Cc1ccc(CC(=O)NC(C)C(=O)N2CCS(=O)(=O)CC2)cc1 (centres undefined) | -6.49 |

| SMILES | Percent Effect [%] |
| --- | --- |
| CCN(C(c1cccnc1)c1ccc2c(c1)CCO2)S(C)(=O)=O (centres undefined) | -3.35 |
| CCOCCCC(=O)NCCC(=O)N1CCN(c2ccccn2)CC1 | -3.47 |
| CCOc1ccc(C(=O)NS(=O)(=O)c2cncc(Br)c2)cc1OC | -4.35 |
| c1ncn(CC2CCCCN2Cc2noc(C3CC3)n2)n1 (centres undefined) | -0.132 |
| COC(=O)c1ccc2ccn(CC3CCCO3)c(=O)c2c1 (centres undefined) | -0.0971 |
| CC(C)C(=O)N1CCN(C(=O)CCc2nnc(-c3ccccc3)o2)CC1 | -1.03 |
| CCNC(c1cccnc1)c1cc(C)cc(C)c1 (centres undefined) | -3.46 |
| NC(=O)C1(Cc2ccccc2-c2ccccc2)CCCN(CC2CC2)C1 (centres undefined) | -0.127 |
| CC(C(=O)Nc1cccc(N2CCCCC2)c1)n1cncn1 (centres undefined) | -7.36 |
| O=C(C1CC1)N1CCC(c2nc(O)c3c(n2)CCN(C2CCCC2)C3)C1 (centres undefined) | -5.51 |
| Cn1cc(CN2CCn3cc(CNC(=O)C4CCC4)nc3C2)cn1 | -3.67 |
| CN1N=C(C(=O)Nc2cc(F)ccc2OCC2CCCO2)CCC1=O (centres undefined) | -1.5 |
| CC(Cn1cccn1)NCc1nc(-c2cccc(Cl)c2)no1 (centres undefined) | -2.57 |
| Cn1nc(C2CCN(C(=O)Cc3cccc(F)c3)CC2)c2cccnc21 | -2.77 |
| O=C(CN1CCCC(O)C1)NC(=O)NCc1cccs1 (centres undefined) | -3.76 |
| O=C(Cn1cnnn1)N1CCCCC1Cn1cccn1 (centres undefined) | -4.89 |
| O=C(NCC1CC1)C1=NOC2(CCN(Cc3ccc4c(c3)OCO4)C2)C1 (centres undefined) | -4.9 |
| O=C(NC[C@@H]1CCCN1)c1cc(COc2cccc(C(F)(F)F)c2)[nH]n1 | -1.63 |
| CO[C@H]1CN(C(=O)c2ccc3oc(C)cc3c2)CC[C@@]12CCCO2 | -0.467 |
